The text below walks through data of PubChem BioAssay AID1259415 (National Center for Advancing Translational Sciences (NCATS), 2018).

Out of some 410,000 compounds screened, about 18,000 (4.4%) were called active. Inconclusive results (about 7%) are left out. What follows is part of a selection rich in actives, with near analogues and random picks from the rest. A number with no mark means an inactive call. No stated cut-off is given here; in the data, active means activity change below about -60%; inconclusive means no clear call, values can overlap the other calls; inactive means above about -39%.
On the % scale 0 is the no-effect control and ±100 the full control effect.

The assay is described as follows: qHTS Assay for inhibitors of the human cytomegalovirus (HCMV). The note with it: HFF cells, HCMV-luciferase reporter, 72 h; at 57.5 µM; active compounds read low. The source says:
NCGC Assay Overview: Infection with human cytomegalovirus (HCMV) continues to pose significant threats for pregnant women and immunocompromised hosts. HCMV causes serious morbidity and mortality in transplant recipients, and congenital HCMV is the leading infectious cause of mental retardation and deafness in children. In the 1990s, the annual costs associated with the disease burden of congenital CMV were estimated at around $2 billion. A HCMV vaccine is not available yet and HCMV therapies result in intolerable side effects and emergence of drug resistant viruses. […] Towards this goal we have developed and characterized a luciferase HCMV reporter that was initially used in 96 well plates and then optimized to 1536-well plates for utilization in screening of the MLSMR collection, the NGCG diversity collection and the NCGC Pharmaceutical Collection of approved and investigational drugs.
NCGC Assay Protocol Summary:
This is a cell-based assay for HCMV inhibition in HFFs cells. The screening used 2 compound doses and the HCMV-luciferase at MOI of 1 PFU/cell. Cells were treated and infected with HCMV. At 72 h post infection cell lysates were collected and luciferase activity was determined using the Glomax-Multi + Detection System (Promega, Madison, WI). Data were normalized to the controls for basal activity (buffer only) and known HCMV inhibitors Salinmoycin.
1536-well assay protocol for the assay:
(1) Add 3 ul CMV/HFF cell culture. 1000 cells/well in DMEM nirmal media.
(2) Incubate 16 hr at 37C.
(3) Add 23 nl control compound, 10uM of Salinomycin.
(4) Add 23 nl compounds in DMSO solution.
(5) Add 3 ul CMV suspension. Final 1 puf/ul, Virus stock 2000pfu/ul
(6) Incubate 72 hrs at 37C.
(7) Add 4 ul OneGlo Luc Reagent.
(8) Incubate 5 min at room temperature.
`CC(C)(CSc1nncn1/N=C/c1ccco1)NS(=O)(=O)c1ccc(Cl)cc1`: the activity change, negative = inhibition is -28.3%.
With `CC1CCCN(S(=O)(=O)c2ccc3[nH]c(=O)cc(C(=O)NCCc4ccc(Cl)cc4)c3c2)C1` (stereo unspecified), the activity change, negative = inhibition was -16.9%.
As for `CCOc1cc(C(=O)Nc2nnc3n2CCS3)cc(OCC)c1OCC`, the activity change, negative = inhibition is -4.78%.
Take `CN(C)CCNC(=O)c1ccc(Cl)c2cc3ccccc3nc12`: the activity change, negative = inhibition was -98.5% (active).
As to `CCOC(=O)c1ccc(-c2ccc(/C=C(\C#N)C(=O)Nc3ccc(C)cc3)o2)cc1`, the activity change, negative = inhibition is 31.4%.
`COc1ccccc1C(=O)NC(=S)NC12CC3CC(CC(C3)C1)C2`: the activity change, negative = inhibition was -36.1%.
The same measure for `Cc1cc(C)c(C)c(S(=O)(=O)Nc2cccnc2)c1C`: -18.7%.
For `O=C(Nc1ccc2c(c1)OCCO2)c1ccc(Cl)c(S(=O)(=O)N2CCCCC2)c1`, the activity change, negative = inhibition is -72.6% (active).
To `COc1cc(OC)cc(-c2nc3ccccc3c(=O)n2NC(=O)c2cccnc2Cl)c1` belongs -24.5%; to `COc1ccc2[nH]c3nc(SCC(=O)NC4CC4)nnc3c2c1`, 13.8%; to `CCOC(=O)[C@]12CCCC=C1N(Cc1ccc3c(c1)OCO3)C(=O)[C@H](CC(=O)NCc1cccs1)C2`, 6%.
For the molecule `CC(=O)c1ccc(S(=O)(=O)NCCC(=O)N2CCN(c3ccccn3)CC2)cc1`, the activity change, negative = inhibition is 60.8%.
In the case of `O=C(OCc1cc(=O)n2nc(C3CC3)sc2n1)c1ccccc1Cl`, the activity change, negative = inhibition was -5.87%.
For the molecule `C[C@@H]1CN([C@@H](C)CO)C(=O)c2cc(NC(=O)C3CC3)ccc2O[C@H]1CN(C)C`, the activity change, negative = inhibition is 34.3%.
With `CCCCCn1nnnc1C1c2ccccc2C(=O)N1Cc1ccco1` (stereo unspecified), the activity change, negative = inhibition was -25.7%.
Take `Cc1ccc(S(=O)(=O)n2nc(C)c(S(=O)(=O)N3CCCCCC3)c2C)cc1`: the activity change, negative = inhibition is 1.89%.
Take `CCCN(CC(=O)Nc1ccccc1C)C(=O)c1ccc2[nH]c3c(c2c1)CC(C)CC3` (stereo unspecified): the activity change, negative = inhibition is -61.3% (active).
Regarding `O=C(Nc1ccccc1C(=O)N1CCOCC1)c1ccc(CSc2ccccc2)cc1`, the activity change, negative = inhibition was -24.2%.
For `CCc1cc2c(cc(C(=O)OC)n2Cc2nc(-c3ccc(C)cc3)oc2C)s1`, the activity change, negative = inhibition was 4.7%.
Take `O=C(Nc1nc2c(s1)CCCC2)c1ccccc1F`: the activity change, negative = inhibition is -68.5% (active).
For the molecule `COc1ccc(CCNC(=O)c2c3c(nc4ccccc24)C(=O)N(C2CCCCC2)C3)cc1OC`, the activity change, negative = inhibition was -6.18%.
Take `Cc1ccc(-c2nc(S(=O)(=O)c3ccc(C)cc3)c(N3CCCCCC3)o2)cc1`: the activity change, negative = inhibition was -3.36%.
As for `Cn1c(=O)oc2cc(S(=O)(=O)NCCC(=O)NCc3ccccc3Cl)ccc21`, the activity change, negative = inhibition was -30.3%.
To `COc1ccc(CCN2C(=O)N(c3cccc(OC)c3)C(=O)C2CC(=O)Nc2ccccc2)cc1` (stereo unspecified) belongs 30.6%.
As for `CCOc1cccc(NC(=O)CSc2ncc(-c3ccc(Cl)cc3)[nH]2)c1`, the activity change, negative = inhibition is -2.16%.
For the molecule `COc1ccc(C(=O)N2CCC(c3nc4ccccc4o3)CC2)cc1`, the activity change, negative = inhibition is 43.5%.
`Cc1ccc(S(=O)(=O)N(Cc2nc(-c3ccc(Cl)cc3)no2)C2CCCCC2)cc1`: the activity change, negative = inhibition was -16.3%.
For `O=C(Cc1cccs1)N(CC1CCCO1)C1(C(=O)NC2CCCCC2)CCCCC1` (stereo unspecified), the activity change, negative = inhibition was -20.9%.
Turning to `COc1ccc(CCNC(=O)CCc2c(C)nc3c(c(C)nn3-c3ccc(C)c(C)c3)c2C)c(OC)c1OC`, the activity change, negative = inhibition is 22.2%.
`O=C1CC(c2nnc(Cc3ccc(Cl)cc3)o2)CN1c1ccccc1` (stereo unspecified): the activity change, negative = inhibition was -4.62%.
To `CCOc1ccc(Nc2oc(/C=C/c3ccc(F)cc3)nc2C#N)cc1` belongs 11.4%; to `O=C(NCc1ccco1)c1ccc([N+](=O)[O-])cc1Cl`, -4.15%; to `c1ccc2cc3c(NCCN4CCOCC4)ccnc3cc2c1`, -98.8% (active).
Regarding `COc1ccc(S(=O)(=O)N2CCN(CC(=O)NCC3(N4CCOCC4)CCCCC3)CC2)cc1`, the activity change, negative = inhibition was -36.1%.
With `COc1ccc(C(=O)Nc2ccc(-n3nncc3-c3ccccc3)cc2)cc1OC`, the activity change, negative = inhibition was -6.64%.
For the molecule `CCCn1c(N)c(C(=O)CSc2nc3ccccc3c(=O)n2-c2ccc(OC)cc2)c(=O)[nH]c1=O`, the activity change, negative = inhibition was -29.3%.
Take `COC(=O)c1ccc(CSc2nnc(N)s2)o1`: the activity change, negative = inhibition is -25.6%.
The same measure for `CC(=O)N1c2ccc(S(=O)(=O)N3CCCC(C(=O)Nc4ccc(C)cc4C)C3)cc2CC1C` (stereo unspecified): 33.5%.
As for `COc1cc(/C=C2/SC(=S)N(Cc3ccccc3)C2=O)cc(OC)c1O`, the activity change, negative = inhibition was -63.1% (active).
The same measure for `Cc1ccc(S(=O)(=O)NC(C(=O)N2CCOCCOCCOCCOCC2)c2ccccc2)cc1` (stereo unspecified): -14.3%.
Consider `COc1ccc(OC)c(NC(=O)C2CCCN(S(=O)(=O)c3ccc4c(c3)CCCC(=O)N4)C2)c1` (stereo unspecified), for which the activity change, negative = inhibition was 5.92%.
Take `CSc1ccccc1NC(=O)CN(C)CC(=O)Nc1cccc(Br)c1`: the activity change, negative = inhibition is -99.6% (active).
Consider `COc1ccc(Cl)cc1NC(=O)Cn1nc(-c2ccc(C)cc2)n(C)c1=S`, for which the activity change, negative = inhibition was 3.99%.
For `COCCCNC(=O)c1ccc(NC(=O)c2nsc3ccccc23)cc1`, the activity change, negative = inhibition is 114%.
`COc1ccccc1OCCNc1cc(N2CCOCC2)ccc1[N+](=O)[O-]`: the activity change, negative = inhibition is 63.8%.
Take `CCn1cc(C(=O)OCC(=O)Nc2cc(C)cc(C)c2)c(=O)c2ccc(C)nc21`: the activity change, negative = inhibition is -39.2%.
